Assay outcomes as filed in PubChem BioAssay.
LASV entry inh = qHTS for Inhibitors of binding or entry into cells for Lassa Virus | Lassa virus pseudotype entry inhibition, cell reporter | Potency, µM (series often up to 37.9 µM), for inactives: at the highest dose activity change, negative = inhibition, actives largely listed as inhibitors | 1.2% of 300,000 active; calls by dose curve; tested in HEK293 cells; note: potency is the fitted concentration of half-maximal effect; nearly all actives have a fitted effect of over 50% in size
MARV entry inh = qHTS for inhibitors of binding or entry into cells for Marburg Virus | Marburg virus pseudotyped entry inhibition, cell reporter | AID 540276, 2011 | Potency, µM (top dose mostly 37.8 µM), for the others: at the top dose activity change, negative = inhibition, most hits filed as inhibitors | 1.8% of 300,000 active; calls by dose curve; tested in HEK293 cells; note: potency is the fitted concentration of half-maximal effect
HCMV antiviral = qHTS Assay for inhibitors of the human cytomegalovirus (HCMV); 4.5% of 410,000 active; activity change, negative = inhibition, % at 57.5 µM; HFF cells, HCMV-luciferase reporter, 72 h; active compounds read low; in the data active = activity change below about -60%; inconclusive = no clear call, values can overlap the other calls; inactive = above about -39%
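Two compound doses tested in HFFs infected with HCMV-luciferase, MOI 1 PFU/cell, 72 h at 37C. Lysate luminescence read with OneGlo; data normalized against buffer-only and 10uM Salinomycin inhibitor controls.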
FMDV inh = High Throughput Screening for Foot and Mouth Disease Virus Antivirals. AID 1159524, 2015. Potency, µM (highest dose often 57.9 µM), for inactives: at the highest dose activity change, negative = inhibition, usual class: inhibitors. 1.2% of 410,000 active. FMDV antiviral cell-based qHTS; calls by dose curve; tested in HEK293T cells; note: read-out not given here; potency is the fitted concentration of half-maximal effect; nearly all actives have a fitted effect of over 45% in size
HCV inh = qHTS Assay for Inhibitors of Hepatitis C Virus (HCV); Huh7.5.1 HCVcc-Cre infection, luciferase reporter, 44 h; Potency, µM (highest dose often 41.8 µM), without a hit: top-dose activity change, negative = inhibition, hits mostly inhibitors; 3.4% of 340,000 active; AID 651820, 2012; active = well fitted inhibition curve with a large enough effect; inconclusive = small, poorly fitted or top-dose-only effect, or another doubt; inactive = no such curve, though single readings can be large or run the other way; note: potency is the fitted concentration of half-maximal effect
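After 44 h co-culture of compound, cells and HCVcc-Cre (~0.5 moi), substrate is added for 15 min at room temperature and luciferase measured over 15 sec. Cells were seeded at 1,000/well and pre-cultured 4 h.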
Active calls of the source: *; u = inconclusive; x = no result shown; + = active, no number; [ ] = dose if it differs, or a comment. Shown are actives, neighbours in structure and some others; about 7.9% of the full set was active somewhere. % is set by controls: 0 for no effect and ±100 for the full control effect.

SMILES	LASV entry inh	MARV entry inh	HCMV antiviral	FMDV inh	HCV inh
c1cc(-c2nnc3sc(C4CCCCC4)nn23)ccn1	4%	-3%	-80*	-21%	-18%
O=C(NCCc1ccc(F)cc1)c1coc(=O)c(Br)c1	x	x	-78*	35µM*	7%
COc1ccc2c3c(cccc13)C(=O)CC2	15%	-1%	-71*	-11%	-9%
Cc1cc(CN2CCN(c3cccc(C)c3C)CC2)cs1	-1%[46.1 µM]	x	-69*	-23%	x
c1ccc(N2CCN(c3ncnc4sc5c(c34)CCC5)CC2)cc1	-14%	u	-76*	-23%	10µM*
CCc1ccc(S(=O)(=O)c2cn(CC(=O)Nc3ccc(C)cc3)c3ccccc3c2=O)cc1	-21%[46.1 µM]	u	13	-2%	x
COc1cc(COc2ccc3c(C)c(Cc4ccccc4)c(=O)oc3c2C)cc(OC)c1OC	-1%	u	26	u	6.3µM*
CCN1CCN(c2cc(C)c3cc(NC(=S)NCCCN4CCc5ccccc5C4)ccc3n2)CC1	-24%	13µM*	u	1%	8.9µM*
CCCCn1c(N)c(N(CC)C(=O)c2ccncc2)c(=O)[nH]c1=O	x	x	8	-19%	-26%
C=C(C(=O)c1ccccc1)C(C)CC(=O)c1ccccc1 (stereo not given)	u	u	-82*	28µM*	u
COc1cc2c(cc1OC)[N+]([O-])=C(c1ccccc1)C2=O	x	x	-26	x	x
CC(=O)Nc1ccc(NC(=O)C(C)OC(=O)C2(c3ccc(F)cc3)CCCC2)cc1 (stereo not given)	x	x	-29	25µM*	u
CCN(CC)CCOC(=O)C1(C2CCCCC2)CCCCC1	u	13µM*	-5	0%	1%[8.37 µM]
O=C(NC(c1ccc(Cl)cc1)c1cc(Cl)c2cccnc2c1O)c1cccnc1 (stereo not given)	u	u	-101*	u	u
COc1ccc(OC)c(CNC(=O)CCCn2ccc3cc(S(=O)(=O)N4CCCC4)ccc32)c1	-30%[46.1 µM]	x	-38	u	10µM*
Cc1cc(C)cc(NC(=O)C2CC23CCN(Cc2ccc4ncccc4c2)CC3)c1 (stereo not given)	x	x	x	-10%	x
Cc1cnc(NC(=O)COc2ccccc2Cl)s1	1.8µM*	2.3µM*	-33	10µM*	-7%
CSc1cccc(NC(=O)Cn2nnc(C(=O)NCCc3ccccc3)c2N)c1	5%[46.1 µM]	x	-24	-15%	x
c1c2c(cc3sc(N4CCOCC4)nc13)OCCO2	5.2µM*	u	u	-86%	6%
O=C(NCCc1ccccc1)c1cc(-c2ccccc2)c(N2CCOCC2)s1	x	x	-32	-2%	u
Cc1ccc(OCCCCN(C)Cc2ccccc2)c(Br)c1	u	u	44	u	u
CCCc1cc(=O)oc2c3c(c4c(c12)OC(C)(C)C=C4)OC(C)C(C)C3O (stereo not given)	x	x	-77*	-1%	10µM*
COc1ccc(CCN2CC(C(=O)NCCCc3ccncc3)CCC2=O)cc1 (stereo not given)	x	x	4	0%	x
CCCOc1ccc(C(=O)NNC(=S)NC(=O)c2ccco2)cc1	u	u	-31	u	-25%
COc1ccc(C(Nc2cc(C)ccn2)c2ccc3ccc(C)nc3c2O)cc1 (stereo not given)	u	u	-16	-25%	u
SMILES	LASV entry inh	MARV entry inh	HCMV antiviral	FMDV inh	HCV inh
CNS(=O)(=O)c1cnccc1N1CCN(c2cccc(Cl)c2)CC1	5%	1%	-15	-29%	-6%
CC(C)SCC(=O)Nc1ncc2c(n1)-c1ccccc1CC2	u	0%[46.1 µM]	-64*	8%	u
O=c1c2ccccc2c(C=Nc2ccc(S(=O)(=O)Nc3ncccn3)cc2)c(O)n1-c1cccc(Cl)c1	x	x	-7	x	x
CCCCNc1nc(Oc2ccc(OCCC)nn2)nc(N(C)C)n1	-5%[46.1 µM]	0%[46.1 µM]	10	-20%	x
Cc1ccc(-c2c[n+](CC(=O)Nc3nc(-c4ccccc4)cs3)c3n2CCC3)cc1	0%	-23%[46.1 µM]	17	-11%	6.3µM*
CN(CCOc1ccc(Cl)cc1)C(=O)c1cccc(S(=O)(=O)N2CCN(c3ccc(F)cc3)CC2)c1	u	7.1µM*	x	u	2.8µM*
COCCCNc1nc2c(S(=O)(=O)c3ccc(C)c(C)c3)nnn2c2ccc(Cl)cc12	x	u	6	-7%	x
CCC(=NCCc1c[nH]c2ccccc12)c1c(O)n(C)c(=O)n(C)c1=O	u	u	-75*	16µM*	4.5µM*
O=C(CSc1nc2ccccc2c(=O)n1CC1CCCO1)NCC1CCCO1 (stereo not given)	-2%	4%	8	-7%	13%
Nc1nonc1-n1nnc(C(=O)N/N=C/c2ccncc2)c1-c1cccs1	5%[46.1 µM]	2%[46.1 µM]	+	26%	12%
O=C(Cc1ccccc1)NC1CC(=O)N(c2ccccc2)C1 (stereo not given)	18%[46.1 µM]	x	-13	-15%	x
CCN(C(=O)COC(=O)c1ccc2[nH]c3c(c2c1)CCCC3)C1CCS(=O)(=O)C1 (stereo not given)	-3%	-4%[46.1 µM]	-25	-11%	-26%
Cc1ccc(S(=O)(=O)CCC(=O)OCc2ccccc2F)cc1	9%	1%[46.1 µM]	12	2%	26%
Cc1cccc(C(=O)n2nc(-c3cccnc3)nc2NCc2ccc(F)cc2)c1	12%[46.1 µM]	5%[46.1 µM]	5	5%	x
N#CCC(=O)N/N=C/c1ccc(Sc2nc3ccccc3s2)o1	-1%	21%	-99*	10%	10%
CC1CC(C)CN(CC(=O)N2CCCc3c2c(=O)oc2ccc(OCc4ccccc4)cc32)C1 (stereo not given)	u	10µM*	-7	u	11µM*
Cc1cc2ccccc2n1CCNC(=O)c1ccc(Br)cc1	-13%[46.1 µM]	2%[46.1 µM]	u	-7%	x
Fc1cccc(CNc2ncnc3ccc(-c4ccc5c(c4)OCO5)cc23)c1	x	x	-92*	u	x
CC(=O)c1ccc(N2CCN(C(=O)c3cc4c(C)nc5ccccc5c4o3)CC2)cc1	x	x	u	u	14%
CC1(C(=O)NS(=O)(=O)Cc2cccc(Cl)c2)CCN1C(=O)CCc1cccs1 (stereo not given)	x	x	-15	-9%	x
CC(=O)Oc1ccccc1C(=O)C=Cc1cccc([N+](=O)[O-])c1	u	u	-77*	28µM*	u
C/C(=N\Nc1ccc(Cl)c(C(=O)O)c1)c1ccc(N2CCOCC2)cc1	-18%	6%[46.1 µM]	-7	27%	-8%
Cc1c(C(=O)NCc2ccccc2)oc2ccc(S(=O)(=O)N3CCC4(CC3)OCCO4)cc12	u	u	-16	u	u
